Assay outcomes: PubChem BioAssay, National Center for Advancing Translational Sciences (NCATS)
TDP1 inh: blocks human tyrosyl-DNA phosphodiesterase 1 | Q9NUW8 | recombinant TDP1, AlphaScreen DNA substrate cleavage | Potency, µM (titrated, usually from 130 µM), for the others: at the top dose activity change, negative = inhibition, usual class: inhibitors | hit rate 0.28% among 350,000 | AID 485290; further: nearly all actives have a fitted effect of over 40% in size
Target sequence (Q9NUW8 whole entry, looked up): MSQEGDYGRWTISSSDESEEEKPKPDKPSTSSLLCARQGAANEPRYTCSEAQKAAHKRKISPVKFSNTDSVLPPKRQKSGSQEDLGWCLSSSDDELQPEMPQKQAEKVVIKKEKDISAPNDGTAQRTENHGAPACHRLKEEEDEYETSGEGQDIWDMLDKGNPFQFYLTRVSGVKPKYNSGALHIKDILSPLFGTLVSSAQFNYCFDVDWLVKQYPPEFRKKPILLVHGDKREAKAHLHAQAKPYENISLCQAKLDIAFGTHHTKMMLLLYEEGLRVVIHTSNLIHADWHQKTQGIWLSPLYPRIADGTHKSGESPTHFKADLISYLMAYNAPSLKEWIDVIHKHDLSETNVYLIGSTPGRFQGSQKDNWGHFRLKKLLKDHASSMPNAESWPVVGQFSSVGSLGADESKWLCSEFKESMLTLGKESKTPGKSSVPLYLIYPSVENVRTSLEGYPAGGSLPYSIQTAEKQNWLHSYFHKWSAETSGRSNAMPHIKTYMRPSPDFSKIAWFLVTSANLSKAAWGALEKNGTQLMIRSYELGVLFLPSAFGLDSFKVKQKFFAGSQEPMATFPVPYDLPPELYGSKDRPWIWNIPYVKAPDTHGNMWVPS
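Recombinant human Tdp1 (E. coli-expressed, 1 nM final) preincubated with compounds 15 min at room temperature, then 5'-biotin/3'-phosphotyrosine-FITC DNA substrate (15 nM final) added for 5 min. AlphaScreen beads (10 ug/ml final) added 10 min; cleavage lowers signal.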
TDP1 cell CPT: growth inhibition of DT40 Tdp1-/-;hTDP1 cells with camptothecin (screen for TDP1 inhibitors); chicken DT40 Tdp1-/-;hTDP1 cells + 20 nM CPT, ATP luminescence, 48 h; Potency, µM (top dose mostly 46.2 µM), without a hit: at the highest dose activity change, negative = growth inhibition, most hits filed as inhibitors; hit rate 12% among 420,000; AID 686979; further: nearly all actives have a fitted effect of over 55% in size
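Cell growth measured by CellTiter-Glo luminescence after a minimum 48 h, 37 C compound exposure with 20 nM CPT in Tdp1-knockout DT40 cells stably expressing hTDP1, seeded 400/well; qHTS titration format.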
VP16 counter: inhibits Gal4-VP16 luciferase reporter, ROR gamma counter-screen. Drosophila S2 Gal4-VP16 UAS-luciferase, luminescence, 20 h. hit rate 3.5% among 310,000. AID 2546. Potency, µM (series often up to 53.6 µM), for the others: top-dose activity, negative = inhibition, actives largely listed as inhibitors;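 further: Gal4-VP16 expression switched on by copper sulfate through the metallothionein promoter; nearly all actives have a fitted effect of over 50% in size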
TDP1 cell noCPT: qHTS for Inhibitors of human tyrosyl-DNA phosphodiesterase 1 (TDP1): qHTS in cells in absence of CPT; DT40 Tdp1-/- hTDP1 cells, no CPT, ATP luminescence, 48 h; Potency, µM (top dose mostly 46.2 µM), for inactives: at the highest dose activity change, negative = growth inhibition, most hits filed as inhibitors; hit rate 15% among 420,000; AID 686978, 2013; further: nearly all actives have a fitted effect of over 55% in size
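Cells were dispensed at 400 per well, compounds added by pin tool, plates incubated ≥48 hr at 37 °C, then CellTiter-Glo added for 30 min at room temperature before luminescence reading. Line: DT40 Tdp1-/- complemented with hTDP1; camptothecin omitted.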
RORg inh: blocks mouse ROR gamma transcriptional activity | hit rate 5.4% among 310,000 | Drosophila S2 Gal4-RORgamma UAS-luciferase reporter, 20 h | Potency, µM (top dose mostly 53.6 µM), for inactives: top-dose activity change, negative = inhibition, usual class: inhibitors | AID 2551; further: nearly all actives have a fitted effect of over 60% in size
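In this cell-based reporter format, copper sulfate (700 uM final) drives Gal4–ROR gamma fusion expression from a metallothionein promoter in Drosophila Schneider cells; compounds preincubated 1 hr, reporter read after 20 hr at ambient temperature.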
Starred values were filed as active, the others as inactive; ? = inconclusive; / = not tested or not shown; ! = not active in a repeat. Most compounds without a hit are left out; they make up all but 19% or so of the library. The call rests on the fitted dose curve; in most records, active means well fitted curve in the direction sought with a large enough effect; inconclusive means small, poorly fitted or top-dose-only effect, or another doubt; inactive means no such curve, though single readings can be large; an effect the other way counts as inactive or inconclusive. On the % scale 0 is the no-effect control and ±100 the full control effect; potency means the concentration at half of the fitted maximal effect.

SMILES | TDP1 inh | TDP1 cell CPT | VP16 counter | TDP1 cell noCPT | RORg inh
COC(=O)c1ccc(Oc2nc(Nc3ccccc3)nc(N(C)C)n2)cc1 | 5.5% | ? | -0.6% | 20.6µM* | -27.3%
CON1C(=O)C(=O)N(OC)C2CCCCCC21 (configuration not stated) | 2.7% | -16.0% | ? | -9.1% | -0.8%
COc1ccc(-n2nc([N+](=O)[O-])c(=NCCC3=CCCCC3)n2O)cc1 | 9.2% | 20.6µM* | 4.2% | ? | 21.9%
O=C(COC(=O)c1n[nH]c2ccccc12)Nc1ccccc1 | 0.0% | 8.0% | 23.1% | -7.6% | 12.0%
CCCc1nc2ccc(NC(C)=O)cc2c(=O)n1Cc1ccc(Cl)cc1 | 1.2% | ? | -1.3% | 23.1µM* | ?
Oc1ccccc1C1C=C(c2ccc3c(c2)OCO3)NC(c2ccc(F)c(Br)c2)N1 (configuration not stated) | 1.5% | / | / | / | /
Clc1ccc(Cn2cc3c(n2)-c2cc4ccccc4n2C3)cc1 | -2.6% | ? | / | 12.6µM* | /
N#Cc1ccc(C(=O)NCCCSc2ccccc2)cc1 | / | ? | -9.9% | 20.6µM* | -4.1%
COC(=O)c1ccc(-n2c(C)cc(C(=O)CSc3cccc[n+]3[O-])c2C)cc1 | 7.7% | -25.2% | -0.1% | ? | 21.2%
CCCOc1ccc(C(=O)Nc2ccc(Cl)cn2)cc1 | -2.2% | -17.8% | -17.6% | -20.7% | -44.0%
Cc1ccc(C(=O)Nc2ccc3c(c2)OCCO3)o1 | 7.0% | ? | ? | ? | ?
Cc1ccc(S(=O)(=O)N2C[C@]3(O)C[C@@H]4C(=O)N(c5ccccc5)C(=O)[C@@H]4C[C@]3(OC(=O)NCc3ccco3)C2)cc1 | / | -0.7% | / | -29.1% | /
NC(=S)N/N=C\c1c(OCc2ccccc2Cl)ccc2ccccc12 | 6.3% | 6.51µM* | 3.16µM* | ? | 1.12µM*
O=C(N/N=C\c1cn[nH]c1-c1ccccc1)c1cccs1 | -2.6% | -0.7% | 4.3% | -24.3% | -40.2%
Cc1cc(O)ccc1N/C=C/c1onc(C)c1[N+](=O)[O-] | 2.5% | -13.6% | -22.4% | -22.4% | -28.9%
CCc1ccc(Cn2nnc(C(=O)Nc3ccc(OC)cc3OC)c2N)cc1 | -1.0% | 2.5% | -0.3% | -8.8% | 0.8%
CCc1nc2ccc(C(=O)NCc3ccc4c(c3)OCO4)cn2c1N(C)CCC(C)C | / | ? | / | 14.6µM* | /
COc1ccc(N2CCN(C(=S)Nc3ccc(C)cc3)CC2)cc1 | 2.4% | -20.9% | -2.2% | -35.5% | 10µM*
CCC(C)(C)C1CCC(=NNc2nc3ccccc3[nH]2)CC1 (configuration not stated) | 9.6% | -9.6% | ? | -4.3% | 11.2µM*
Cn1c(CCN2CCOCC2)nc2cc(NC(=O)COc3ccc([N+](=O)[O-])cc3)ccc21 | 0.1% | -25.6% | -1.7% | -6.2% | 2.9%
CCCCc1cc(=O)oc2cc(C)c3c(C)coc3c12 | -1.2% | 14.6µM* | / | ? | /
Clc1ccc(Cn2c(CN3CCCC3)nc3ccccc32)cc1 | 5.8% | ? | 7.08µM* | 7.18µM* | 2µM*!
COc1ccc(OC)c(NC(=O)c2ccccc2N(C)S(=O)(=O)c2ccc(C)cc2)c1 | 5.8% | ? | -27.3% | ? | -15.9%
OC1CCCN(Cc2cn(Cc3ccccc3)nc2-c2cc3ccccc3o2)C1 (configuration not stated) | 2.4% | ? | 3.6% | 18.4µM* | -2.7%
CCOC(=O)C1CCN(C(=S)Nc2ccc(Cl)cc2C)CC1 | 5.5% | 26.8% | ? | -7.1% | 14.1µM*
SMILES | TDP1 inh | TDP1 cell CPT | VP16 counter | TDP1 cell noCPT | RORg inh
COC(=O)c1cc(NC(=O)c2cc(-c3ccc(Cl)cc3)oc2C(F)(F)F)ccc1N1CCOCC1 | 1.9% | ? | ? | 18.4µM* | 39.5%
O=C(Nc1nc2c(s1)CCCC2)c1cccnc1 | -4.5% | ? | 0.3% | -16.6% | 1.5%
CCOC(=O)c1c(NC(=O)CC2Nc3ccccc3NC2=O)sc(C)c1C (configuration not stated) | 5.3% | 8.2µM* | -2.5% | 18.4µM* | 10.7%
COCC(=O)N1CCC(Oc2ccc(C(=O)NCCCC3CCCC3)cc2)CC1 | 4.7% | 13µM* | 16.1% | 18.4µM* | 29.1%
O=C(CSCc1ccccc1)Nc1ccc(F)cc1F | 0.0% | -6.9% | 4.7% | 10.1% | ?
CSc1nc2c(c(=O)[nH]c(=O)n2C)n1C/C=C(\C)Cl | -5.7% | 2.2% | -5.1% | -21.8% | -4.8%
CC(c1nccs1)N(C)c1nc2nonc2nc1NC1CC1 (configuration not stated) | 3.0% | -26.4% | 6.3% | -29.4% | -11.9%
COc1cc(CCc2ccccc2)c(C(=O)O)c(O)c1CC=C(C)C | / | 23.1µM* | / | 18.4µM* | /
COC(=O)c1c(O)c2c([nH]c1=O)CCCC2 | -5.1% | 4.2% | -2.5% | 6.2% | -8.1%
C[C@H](NC(=O)c1[nH]cnc1C(=O)Nc1ccccc1)c1ccccc1 | 0.3% | ? | / | ? | /
Cc1cc(N2CCN(C)CC2)nc2ccc(NC(=O)Nc3ccccc3)cc12 | 7.4% | ? | / | ? | /
COc1cc(CC(=O)O)ccc1OCc1ccccc1 | -5.7% | 21.3% | 5.0% | 5.5% | 11.7%
S=c1[nH]cc(-c2ccccc2)n1-c1ccccc1 | 7.8% | -14.5% | 3.98µM* | -14.6% | 3.55µM*
O=c1nccc(N/N=C/c2ccccc2O)[nH]1 | / | 0.231µM* | 7.08µM* | 0.326µM* | 3.55µM*
COc1ccccc1CCNC(=O)C1CCN(c2nnc(C)c3c(C)n(-c4ccc(C)cc4)nc23)CC1 | -16.7% | 4.61µM* | ? | 2.91µM* | ?
CCOc1ccc2oc(=O)cc(CN3CCN(c4cc(C)ccc4C)CC3)c2c1 | 0.0% | 14.6µM* | / | 16.4µM* | /
C[C@@H]1CC=C[C@H]2[C@H]1C(=O)N(Cc1ccccc1)[C@H]2c1ccc(F)c(-c2ccc(N(C)C)cc2)c1 | 8.3% | 8.2µM* | 6.4% | 14.6µM* | 8.6%
CN(CC(=O)NC1CCCCCC1)S(=O)(=O)c1ccc(Br)cc1 | 0.1% | 1.9% | -12.7% | -2.2% | 6.3%
COC(=O)c1c(NC(=O)c2ccccc2N(C)S(=O)(=O)c2ccccc2)sc2c1CCCC2 | 0.0% | 16.4µM* | -7.2% | 14.6µM* | -20.2%
CCC(C)(C)C1CCc2c(sc(N)c2C(N)=O)C1 (configuration not stated) | 6.7% | 20.6µM* | ? | 20.6µM* | ?
